The values below come from the supplement of paper PMC3334620.

In all, about 33,000 sequences were measured (“E-score (-0.5 to 0.5)”: median about -0.012, highest 2% from about 0.27 on). The full list was thinned out, with the highest values kept by preference.

The target of the test is T1, Vhr1 (UniProt P40522).
T1 sequence: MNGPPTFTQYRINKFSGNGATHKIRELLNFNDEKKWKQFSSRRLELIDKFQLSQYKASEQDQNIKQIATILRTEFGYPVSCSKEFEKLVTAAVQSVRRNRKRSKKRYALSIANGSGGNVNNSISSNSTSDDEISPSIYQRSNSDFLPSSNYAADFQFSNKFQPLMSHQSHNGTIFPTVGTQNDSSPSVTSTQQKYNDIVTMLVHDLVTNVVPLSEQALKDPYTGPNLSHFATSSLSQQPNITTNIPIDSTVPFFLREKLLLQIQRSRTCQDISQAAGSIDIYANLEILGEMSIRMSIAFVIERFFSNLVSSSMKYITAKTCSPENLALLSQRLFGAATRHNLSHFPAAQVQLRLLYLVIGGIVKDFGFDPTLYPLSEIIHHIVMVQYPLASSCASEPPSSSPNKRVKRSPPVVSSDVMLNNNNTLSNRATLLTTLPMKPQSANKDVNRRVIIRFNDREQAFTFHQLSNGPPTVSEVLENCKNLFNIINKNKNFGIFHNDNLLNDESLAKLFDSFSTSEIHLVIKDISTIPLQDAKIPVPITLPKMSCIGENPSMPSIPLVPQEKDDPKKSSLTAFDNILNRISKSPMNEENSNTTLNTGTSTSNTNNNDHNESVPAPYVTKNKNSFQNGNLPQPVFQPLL
As to the kind of experiment: PBM E-score (8-mer binding enrichment) (E-score (-0.5 to 0.5)); higher = stronger / more preferred TF binding. As to conditions: protein concentration: 200 nM; construct: GST-full length. As for the experimental part: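 Universal 'all 10-mer' protein binding microarrays (Agilent AMADID 015681) probed with GST-tagged S. cerevisiae TFs (full-length or DBD) made by in vitro transcription/translation (PURExpress), about 100-200 nM. Bound TF was detected with fluorescent anti-GST. Each ungapped 8-mer (which stands for itself and its reverse complement) is scored by the PBM enrichment score (E-score), a modified Wilcoxon-Mann-Whitney statistic from -0.5 to +0.5, computed with the Universal PBM Analysis Suite. Scale: above 0.35 generally sequence-specific binding.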
As for ACATAGCT, the “PBM E-score” value was -0.216.

As for AGTCAACG, the “PBM E-score” value was 0.278.

In the case of ATTCAGTG, the “PBM E-score” value was 0.0826.

For GCAGTCCC, the “PBM E-score” value was found to be 0.106.

Turning to AGGCTGAG, the “PBM E-score” value turned out to be -0.0574.

As for ATGGGCTG, the “PBM E-score” value came to 0.198.

As to CAACTATC, the “PBM E-score” value amounted to 0.125.

GATGACTA: the “PBM E-score” value was determined as 0.447.

Take ATCAATGC: the “PBM E-score” value worked out at 0.0623.

CAACATGA: the “PBM E-score” value worked out at 0.3.

In the case of ACGGACTC, the “PBM E-score” value was -0.0189.

Consider GGCACATA, for which the “PBM E-score” value was 0.13.

Turning to AAGTCAAA, the “PBM E-score” value is 0.00983.

Regarding AACGAGTC, the “PBM E-score” value was determined as 0.278.

In the case of AGTCGGTG, the “PBM E-score” value is 0.246.

As to CGTGAGAC, the “PBM E-score” value was 0.0393.

Take ATTGATTC: the “PBM E-score” value is 0.171.

Consider CAGGAATG, for which the “PBM E-score” value came out at 0.0121.

Consider AGGATTCA, for which the “PBM E-score” value was determined as -0.0305.

Consider CTGGAATC, for which the “PBM E-score” value stood at 0.104.

For AGTCGCCA, the “PBM E-score” value stood at 0.233.

With CGGACTCA, the “PBM E-score” value is 0.381.

As to ACTCACGA, the “PBM E-score” value came out at 0.243.

AAGTCAGA: the “PBM E-score” value stood at 0.0614.

For the sequence GGCCACTA, the “PBM E-score” value is -0.00131.

On to AGTCACTA, for which the “PBM E-score” value worked out at 0.366.

On to CCCGCCAC, for which the “PBM E-score” value came to 0.321.

For the sequence AATTGGCT, the “PBM E-score” value is -0.0912.

As to GCATAACA, the “PBM E-score” value was -0.116.

For the sequence GAATCAGC, the “PBM E-score” value came to 0.307.

For CGTAATCA, the “PBM E-score” value is 0.273.

Take AAACGACA: the “PBM E-score” value is 0.138.

With GACCCAAA, the “PBM E-score” value was found to be 0.0473.

CGAATCAA: the “PBM E-score” value was 0.127.

GCACCGCA: the “PBM E-score” value is 0.0151.

Take GAAGTCAC: the “PBM E-score” value is 0.269.

On to ATGGGTCA, for which the “PBM E-score” value was found to be 0.263.

For AACCAATT, the “PBM E-score” value stood at 0.0547.

CAAGAGCG: the “PBM E-score” value was found to be 0.0553.

Turning to AGGGTGGA, the “PBM E-score” value is 0.0785.

Turning to ATTTTGGG, the “PBM E-score” value was -0.177.

As for AGATGACA, the “PBM E-score” value was 0.0194.

For CGGACTAA, the “PBM E-score” value is 0.102.

On to ACGTGACG, for which the “PBM E-score” value came to -0.137.

Take ACTCAGTC: the “PBM E-score” value was found to be 0.314.

For GCACCTGA, the “PBM E-score” value was found to be -0.00933.

In the case of GCGTTAAA, the “PBM E-score” value is -0.0751.

AATTGAGG: the “PBM E-score” value stood at -0.233.

In the case of CCTATTAG, the “PBM E-score” value was -0.167.

Consider CATGATCC, for which the “PBM E-score” value worked out at 0.213.

Turning to ATGTGTCG, the “PBM E-score” value stood at 0.29.

CAGCGAGC: the “PBM E-score” value came out at 0.135.

Turning to ACACTCAG, the “PBM E-score” value was found to be -0.0414.

Turning to ACTGACTC, the “PBM E-score” value was found to be 0.421.

Take ATCACACC: the “PBM E-score” value is 0.288.

As for GATTCTCA, the “PBM E-score” value amounted to 0.078.

Turning to CGTATGAC, the “PBM E-score” value was 0.142.

As to GGAGTCTA, the “PBM E-score” value stood at 0.0135.

Regarding GGTGCTAA, the “PBM E-score” value was -0.166.

For AGAGCCTC, the “PBM E-score” value is -0.228.

For the sequence AGAGTCCG, the “PBM E-score” value was found to be -0.0962.

On to CTAGTCAC, for which the “PBM E-score” value was determined as 0.34.

As to CGAAGTCA, the “PBM E-score” value is 0.203.

As to CGCTGTTA, the “PBM E-score” value amounted to -0.0856.

Consider ATCTAAAA, for which the “PBM E-score” value was 0.0219.

Regarding AGAAGATA, the “PBM E-score” value was -0.193.

TACGCCAA: the “PBM E-score” value was -0.241.

Turning to GAGGGCAC, the “PBM E-score” value is -0.205.

Turning to AGAGACTC, the “PBM E-score” value was 0.222.

Regarding ACCAACAA, the “PBM E-score” value was 0.359.

For CTGGCAAG, the “PBM E-score” value is -0.21.

Regarding AGGTTCAA, the “PBM E-score” value amounted to 0.0239.

As to ACACACAC, the “PBM E-score” value was determined as 0.316.

On to GACTAACA, for which the “PBM E-score” value came to 0.354.

In the case of GTGCGATA, the “PBM E-score” value came to 0.0799.

With ATGCTAAG, the “PBM E-score” value is -0.0834.

As for GGTGAGTA, the “PBM E-score” value stood at 0.282.

Consider ATGATTGC, for which the “PBM E-score” value came to 0.345.

Take AAGGGTGC: the “PBM E-score” value is -0.0494.

For the sequence AACACCAC, the “PBM E-score” value was determined as 0.0462.

Regarding AACGAGTA, the “PBM E-score” value amounted to 0.134.

In the case of TCTCCACA, the “PBM E-score” value is -0.0495.

Consider GTACCCGA, for which the “PBM E-score” value was -0.161.

For the sequence CGTCATTC, the “PBM E-score” value is 0.177.

Regarding CTTCATTC, the “PBM E-score” value was -0.0777.

For CTCCATCC, the “PBM E-score” value was determined as -0.162.

CTTAACCC: the “PBM E-score” value is -0.213.

Turning to GGGAGGAC, the “PBM E-score” value amounted to -0.0865.

For GGTCTGAC, the “PBM E-score” value is 0.226.

For GCTGTCAA, the “PBM E-score” value was -0.125.

For ACTGATAG, the “PBM E-score” value was 0.167.

For the sequence AGACTACA, the “PBM E-score” value is 0.17.

For the sequence CATACTCC, the “PBM E-score” value came out at 0.125.

ACTTAGGA: the “PBM E-score” value was -0.198.

With GCACCGAC, the “PBM E-score” value is 0.0173.

On to CACTAACA, for which the “PBM E-score” value was 0.177.

Take CTATCATA: the “PBM E-score” value is 0.164.

CTACTATC: the “PBM E-score” value amounted to 0.277.

With ATATTATC, the “PBM E-score” value is 0.0882.

Take ATCCCCAC: the “PBM E-score” value was 0.122.

Consider CTGATTAC, for which the “PBM E-score” value came out at 0.278.

On to GAAGAAAA, for which the “PBM E-score” value was determined as -0.221.

As for ACGGTAAT, the “PBM E-score” value worked out at -0.0641.

As for GGTCACCA, the “PBM E-score” value came out at -0.102.

Take GACCCAGA: the “PBM E-score” value was 0.0388.

Turning to GTACAAAA, the “PBM E-score” value worked out at -0.0126.

As to AGTCAACC, the “PBM E-score” value was found to be 0.373.

Take ACCAACAG: the “PBM E-score” value was 0.046.

As for GCATATGA, the “PBM E-score” value was 0.19.

For GTGGCTCA, the “PBM E-score” value stood at 0.277.

For CCGCGCGG, the “PBM E-score” value was 0.346.

CCATTCAG: the “PBM E-score” value is -0.0511.

Regarding GAGATTCA, the “PBM E-score” value amounted to 0.0192.
